Data: PubChem BioAssay (NCI)
Compounds without any hit were thinned out: in the full panel of roughly 83,000, 20% have a hit.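 Values shown are percent growth following 48 h exposure of cells in 96-well plates to a single concentration of compound; below 10 was considered active.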 Active and inactive are the calls of the source.

Assays:
Assay in all cases: NCI-60 one-dose screen, 48 h (100 = growth as untreated, 0 = no growth, -100 = all killed)
Details in all cases: 10 µM unless noted
SK-MEL-2 melanoma = tested on: SK-MEL-2 melanoma
EKVX NSCLC = tested on: EKVX NSCLC
SN12C renal = tested on: SN12C renal
UO-31 renal = tested on: UO-31 renal
TK-10 renal = tested on: TK-10 renal
ACHN renal = tested on: ACHN renal
A498 renal = tested on: A498 renal
CCRF-CEM leukemia = tested on: CCRF-CEM leukemia
MOLT-4 leukemia = tested on: MOLT-4 leukemia

Measured: growth

O=C(CNc1cccnc1)Nc1ccc(C(=O)/C=C/c2ccc(Cl)cc2)cc1
inactive: SK-MEL-2 melanoma 84.4% | EKVX NSCLC 95% | SN12C renal 88.7% | UO-31 renal 77.7% | TK-10 renal 106% | ACHN renal 101% | A498 renal 86.9% | CCRF-CEM leukemia 26.6%

CCOc1ccccc1C(=O)N1CCN(c2cc(Cl)cc(Cl)c2)CC1
inactive: SK-MEL-2 melanoma 18.5% | EKVX NSCLC 34.1% | SN12C renal 25.7% | UO-31 renal 24.9% | TK-10 renal 55.5% | ACHN renal 21.9%
active: A498 renal 6.38% | CCRF-CEM leukemia 7.43%

COc1ccc(C2CC(c3cc(Cl)c(C)cc3OC)=NN2c2ccc(S(N)(=O)=O)cc2)cc1OC (configuration not stated)
inactive: SK-MEL-2 melanoma 95.8% | EKVX NSCLC 80.6% | SN12C renal 87.4% | UO-31 renal 59.1% | TK-10 renal 113% | ACHN renal 84% | A498 renal 112%

CCc1c2cc(Cl)ccc2n2cc(Cc3ccccc3)[nH]c(=O)c12
inactive: SK-MEL-2 melanoma 97.5% | EKVX NSCLC 101% | SN12C renal 101% | UO-31 renal 82.3% | TK-10 renal 120% | ACHN renal 93.3% | A498 renal 102% | CCRF-CEM leukemia 93.9%

O=C(O)c1cn(C2CC2)c2cc(N3CCN(C(=O)CSc4nc(NS(=O)(=O)c5ccccc5)cc(=O)[nH]4)CC3)c(F)cc2c1=O
inactive: SK-MEL-2 melanoma 79.7% | EKVX NSCLC 105% | SN12C renal 98.6% | UO-31 renal 82% | TK-10 renal 118% | ACHN renal 102% | A498 renal 113% | CCRF-CEM leukemia 81%

COc1ccc(SC2c3ccc(O)cc3Oc3nc(N)c(C#N)c(N)c32)cc1 (configuration not stated)
inactive: SK-MEL-2 melanoma 98.1% | EKVX NSCLC 79% | SN12C renal 54.3% | UO-31 renal 71.1% | TK-10 renal 73% | ACHN renal 97.7% | A498 renal 84.7% | CCRF-CEM leukemia 31.8% | MOLT-4 leukemia 67.7%

Oc1ccc(O)c(-[n+]2ccccc2)c1
inactive: SK-MEL-2 melanoma 101% | EKVX NSCLC 105% | SN12C renal 98.1% | UO-31 renal 94% | TK-10 renal 100% | ACHN renal 107% | A498 renal 108% | CCRF-CEM leukemia 101%

CCn1cc(/C=C2\Oc3cc(OCC#N)ccc3C2=O)c2cc(OC)ccc21
inactive: SK-MEL-2 melanoma 37.5% | EKVX NSCLC 47.8% | SN12C renal 42.4% | UO-31 renal 45.7% | TK-10 renal 74.2% | ACHN renal 54.2% | A498 renal 62.4% | MOLT-4 leukemia 12.9%
active: CCRF-CEM leukemia 9.65%

N#CC1=C(N)Oc2c(ccc3ccccc23)C1c1cc(=O)oc2ccc(Cl)cc12 (configuration not stated)
inactive: SK-MEL-2 melanoma 43.6% | EKVX NSCLC 44.5% | SN12C renal 47.5% | UO-31 renal 50.9% | TK-10 renal 71.4% | ACHN renal 50.8% | A498 renal 23.4% | CCRF-CEM leukemia 18.6%

COc1ccc(-c2c(NC(=O)Nc3ccc(Cl)c(C(F)(F)F)c3)cnn2-c2ccc(S(N)(=O)=O)cc2)cc1
active: SK-MEL-2 melanoma -4.24% | CCRF-CEM leukemia 8.88% | MOLT-4 leukemia 1.8%
inactive: EKVX NSCLC 61.6% | SN12C renal 51.4% | UO-31 renal 50.9% | TK-10 renal 30.9% | ACHN renal 57.5% | A498 renal 26.8%

CC(=O)O[C@@H]1[C@@H](OC(C)=O)[C@H](OC(C)=O)CO[C@H]1Nc1cccc2ccccc12
inactive: SK-MEL-2 melanoma 82.3% | EKVX NSCLC 99.8% | SN12C renal 94.3% | UO-31 renal 62.4% | TK-10 renal 115% | ACHN renal 98.8% | A498 renal 101% | CCRF-CEM leukemia 71.7%

COc1ccccc1S(=O)(=O)Nc1ccc2c3c(cc(-c4ccoc4)nc13)C(=O)N2C
inactive: SK-MEL-2 melanoma 74.8% | EKVX NSCLC 66.4% | SN12C renal 82.3% | UO-31 renal 39.9% | TK-10 renal 37.5% | ACHN renal 70.6% | A498 renal 71.7% | CCRF-CEM leukemia 76.5%

CCOC(=O)C1CN(Cc2ccccc2)C(=O)C1=O (configuration not stated)
inactive: SK-MEL-2 melanoma 114% | EKVX NSCLC 110% | SN12C renal 108% | UO-31 renal 64.3% | TK-10 renal 113% | ACHN renal 104% | A498 renal 91.6% | CCRF-CEM leukemia 22.9%

N#Cc1c(N)nc2c(c1N)C(c1ccc(Cl)cc1)C1=C(CCCC1=O)N2c1sc2c(c1C#N)CCCC2 (configuration not stated)
active: CCRF-CEM leukemia -34%
inactive: SK-MEL-2 melanoma 95.8% | EKVX NSCLC 93.7% | SN12C renal 95.4% | UO-31 renal 95.9% | TK-10 renal 89.2% | ACHN renal 96.8% | A498 renal 100%

Cc1cc[n+](CCCC[n+]2ccc(C)cc2)cc1
inactive: SK-MEL-2 melanoma 124% | EKVX NSCLC 97.2% | SN12C renal 97.4% | UO-31 renal 96% | TK-10 renal 107% | ACHN renal 104% | A498 renal 121% | CCRF-CEM leukemia 91.7% | MOLT-4 leukemia 91.1%

Cc1ccn2cc(Cc3cc(=O)oc4c3ccc3ccccc34)c(=O)nc2c1
inactive: SK-MEL-2 melanoma 80.6% | EKVX NSCLC 92.5% | SN12C renal 96.4% | UO-31 renal 80.2% | TK-10 renal 124% | ACHN renal 95.5% | A498 renal 111% | CCRF-CEM leukemia 95.8%

CC1=C[S+](c2ccccc2)c2cccc3cc4ccccc4c1c23 (configuration not stated)
active: SK-MEL-2 melanoma -65.2% | EKVX NSCLC -1.91% | SN12C renal -60.2% | UO-31 renal -39.5% | TK-10 renal 2.15% | CCRF-CEM leukemia 4.35% | MOLT-4 leukemia -23.5%
inactive: ACHN renal 15.3% | A498 renal 27.5%

COc1cc(/C=C/C(=O)c2c(C)n([O-])c3cc(C)c(C)cc3[n+]2=O)cc(OC)c1OC
inactive: SK-MEL-2 melanoma 69.6% | EKVX NSCLC 79.2% | SN12C renal 72.8% | UO-31 renal 14.2% | TK-10 renal 77% | ACHN renal 69.2% | A498 renal 41.8% | CCRF-CEM leukemia 38% | MOLT-4 leukemia 44.3%

COc1ccc(/C=C2\CS(=O)(=O)C/C(=C\c3ccc(OC)cc3)C2=O)cc1
active: SK-MEL-2 melanoma -7.45% | SN12C renal -52.1% | UO-31 renal -100% | TK-10 renal 2.72% | ACHN renal -51% | CCRF-CEM leukemia -0.95%
inactive: EKVX NSCLC 11.4% | A498 renal 36%

NC(N)=N/N=C/c1ccc([N+](=O)[O-])cc1
inactive: SK-MEL-2 melanoma 115% | EKVX NSCLC 102% | SN12C renal 96.7% | UO-31 renal 82.6% | TK-10 renal 112% | ACHN renal 106% | A498 renal 79.7% | CCRF-CEM leukemia 112%

COC(=O)c1oc2c(C(C)=O)c(OCCN3CCCCC3)ccc2c1C
inactive: SK-MEL-2 melanoma 88.7% | EKVX NSCLC 113% | SN12C renal 119% | UO-31 renal 84.5% | TK-10 renal 92.1% | ACHN renal 108% | A498 renal 131% | CCRF-CEM leukemia 50.5%

c1coc(CSc2ncnc3nc[nH]c23)c1
inactive: SK-MEL-2 melanoma 105% | EKVX NSCLC 103% | SN12C renal 102% | UO-31 renal 86.5% | TK-10 renal 125% | ACHN renal 106% | A498 renal 90.8%

CC(=O)N1N=C(CCC(=O)c2nc3ccc([N+](=O)[O-])cc3[nH]2)OC1c1ccc(O)cc1 (configuration not stated)
inactive: SK-MEL-2 melanoma 57.4% | EKVX NSCLC 92.5% | SN12C renal 109% | UO-31 renal 80.9% | TK-10 renal 113% | ACHN renal 106% | A498 renal 104% | CCRF-CEM leukemia 114%

CNC(=O)NN
inactive: SK-MEL-2 melanoma 119% | EKVX NSCLC 91.5% | SN12C renal 110% | UO-31 renal 71.7% | TK-10 renal 111% | ACHN renal 88.9% | A498 renal 93.2% | CCRF-CEM leukemia 65.8%

CC1(C)N=C(N)N=C(N)N1c1ccc(F)c(C(F)(F)F)c1
inactive: SK-MEL-2 melanoma 54.4% | EKVX NSCLC 65.2% | SN12C renal 47.4% | UO-31 renal 41.8% | TK-10 renal 65.5% | ACHN renal 36% | A498 renal 93.1% | CCRF-CEM leukemia 20.8%

CCCCCn1ncc(-c2c(O)c(O)cc3c(O)c(-c4c(C)cc5c(-c6cnn(CCCCC)n6)c(O)c(O)cc5c4O)c(C)cc23)n1
inactive: SN12C renal 18.6% | TK-10 renal 10.2% | A498 renal 53%
active: SK-MEL-2 melanoma 3.71% | EKVX NSCLC 9.87% | UO-31 renal -49.5% | ACHN renal 6.56% | CCRF-CEM leukemia 1.09%

O=C(Cn1c2ccccc2c2ccncc21)N/N=C/c1cc(O)c(O)c(O)c1
inactive: SK-MEL-2 melanoma 98.9% | EKVX NSCLC 109% | SN12C renal 104% | UO-31 renal 98.6% | TK-10 renal 107% | ACHN renal 108% | A498 renal 97.5% | CCRF-CEM leukemia 112%

NC(CSC(c1ccccc1)(c1ccccc1)c1ccc(F)cc1)C(=O)O (configuration not stated)
active: SK-MEL-2 melanoma -30.6% | EKVX NSCLC 7.52%
inactive: SN12C renal 39% | UO-31 renal 25.3% | TK-10 renal 64.8% | ACHN renal 56.8% | A498 renal 58.2% | CCRF-CEM leukemia 11.1%

COc1ccccc1S(=O)(=O)Nc1ccc2c3c(cc(-c4cnn(C5CC5)c4)nc13)C(=O)N2C
inactive: SK-MEL-2 melanoma 78.6% | EKVX NSCLC 56.1% | SN12C renal 76.7% | UO-31 renal 34.9% | TK-10 renal 48.2% | ACHN renal 68% | A498 renal 59.3% | CCRF-CEM leukemia 76.9% | MOLT-4 leukemia 56.3%

Cc1ccc2oc(=O)cc(C3C(C#N)=C(N)Oc4c3ccc3ccccc43)c2c1 (configuration not stated)
inactive: SK-MEL-2 melanoma 66.2% | EKVX NSCLC 77.6% | SN12C renal 92.6% | UO-31 renal 72.3% | TK-10 renal 91.9% | ACHN renal 99% | A498 renal 89.1% | CCRF-CEM leukemia 81.9% | MOLT-4 leukemia 46.3%

CCCc1nn2c(CCC(=O)c3nc4ccc([N+](=O)[O-])cc4[nH]3)nnc2s1
inactive: SK-MEL-2 melanoma 87.5% | EKVX NSCLC 95.6% | SN12C renal 101% | UO-31 renal 80.7% | TK-10 renal 133% | ACHN renal 102% | A498 renal 123% | CCRF-CEM leukemia 109%

COc1ccc(C2=NN(C(=O)COc3ccc(Cl)cc3)C(O)(c3cc(F)c(Cl)cc3Cl)C2)cc1OC (configuration not stated)
active: UO-31 renal -86.6% | ACHN renal 5.24% | CCRF-CEM leukemia -62.1%
inactive: SK-MEL-2 melanoma 68.3% | EKVX NSCLC 61.6% | SN12C renal 19.8% | TK-10 renal 16% | A498 renal 141%
